Activity calls are given as the source filed them.
experiment: osmotic lysis modulators in infected erythrocytes, primary screen, PSAC antagonist project, cell-based, P. falciparum Indochina, OD700, 3 h (AID 1156); settings: higher = more signal, called active from +8 up or from −8 down

z-score, inactive:
COc1cc(C(O)C2C=CC3C(=O)N(Cc4ccccc4)C(=O)C3N2n2cnnc2)cc(OC)c1OC (stereo unspecified) -0.666, COc1ccc(C(=O)Nc2cccc(CN3C(=O)[C@@]4(O[C@@H](CC(=O)N(CCO)Cc5ccccc5)[C@H]([Si](C)(C)c5ccc(OC)cc5)[C@H]4C)c4ccccc43)c2)cc1 -0.39, C=CCC(OC(C)=O)[C@@H]1[C@@H](N(Cc2ccc(-c3cccc(C(F)(F)F)c3)o2)C(=O)Cc2ccc(OC)cc2)c2cc(OCCCO)ccc2N1C(=O)Cc1ccc2ccccc2c1 (stereo partly specified) 1.83, CO[C@H]1O[C@H](CO)[C@@H](OC(=O)c2ccc(Br)cc2)[C@@H]2OC(=O)[C@H](Cc3ccccc3)C/C=C/C[C@@H](Cc3ccccc3)C(=O)O[C@@H]12 -1.53, O=C(CS)NCCCCCCNC(=O)[C@@H]1C[C@@H]2C(=O)NCC(=O)N2[C@@H]1c1ccc(O)cc1 1.62, COCCOC(=O)N1C(=O)[C@@]2(c3cc(C#CCNC(N)=O)ccc31)[C@H](c1ccc(OCCO)cc1)N1[C@H](c3ccccc3)[C@H](c3ccccc3)OC(=O)[C@H]1[C@@H]2C(=O)NC[C@H](O)c1ccccc1 0.624, CC(C)C[C@@H]1NC(=O)CNC(=O)[C@@]23C(=O)N[C@@H](Cc4ccccc4)C2[C@H](C)[C@@]2(C)O[C@H]2C3/C=C/C/C=C\CNC1=O (stereo partly specified) 0.183, COCCOC(=O)N1C(=O)[C@@]2(c3cc(C#CC4(O)CCCCCC4)ccc31)[C@H](c1ccc(OCCO)cc1)N1[C@H](c3ccccc3)[C@H](c3ccccc3)OC(=O)[C@H]1[C@@H]2C(=O)Nc1nc2ccccc2s1 0.834, COCCOC(=O)N1C(=O)[C@@]2(c3cc(C#CCC(C(=O)OC)C(=O)OC)ccc31)[C@H](C(=O)NC[C@H](O)c1ccccc1)[C@H]1C(=O)O[C@H](c3ccccc3)[C@H](c3ccccc3)N1[C@@H]2c1ccc(O)cc1 0.283, C=C(C(=O)CC[C@H](OC(=O)c1ccccc1-c1ccccc1C(=O)O)c1ccccc1OCCO)C(C)C 2.1, C=C(C)[C@@H]1CC=C(C(O)C2C=CC3C(=O)N(c4ccccc4)C(=O)C3N2Nc2ccc(C#N)cc2)CC1 (stereo partly specified) 0.625

experiment: PSAC antagonists in infected red cells, primary screen, cell-based, P. falciparum Indochina, OD700, 18 h (AID 1157); settings: P. falciparum Indochina infected erythrocytes, osmotic lysis OD700, 18 h; higher = more signal, called active from +8 up or from −8 down

z-score, inactive:
COC(=O)C(CC#Cc1ccc2c(c1)[C@]1(C(=O)N2)[C@H](c2ccc(O)cc2)N2[C@H](c3ccccc3)[C@H](c3ccccc3)OC(=O)[C@H]2[C@@H]1C(=O)N1CCCCCCC1)C(=O)OC -2.43, CC(C)=CCCC(C)=CC(O)C1C=CC2C(=O)N(c3ccccc3)C(=O)C2N1Nc1ccccc1F (stereo unspecified) -0.789, CN(C)CCCCNC(=O)[C@H]1C[C@H]2C(=O)N[C@@H](CCCC[N+](C)(C)C)C(=O)N2[C@H]1c1ccc(O)cc1 -1.63, CN(C)CCCNC(=O)[C@@H]1c2ccccc2C(=O)N(C2CCCCC2)[C@H]1c1ccc(CO)cc1 0.253, CC(C)CNC(=O)[C@@H]1c2ccccc2C(=O)N(C2CCCCC2)[C@H]1c1ccc(CO)cc1 -0.288, O=C1C2C=CC(C(O)c3ccco3)N(Nc3ccccc3)C2C(=O)N1c1ccccc1 (stereo unspecified) 0.851, COc1ccc([Si](C)(C)[C@@H]2[C@@H](CCn3cc([C@H](O)c4ccccc4)nn3)O[C@]3(C(=O)N(c4ccccc4)c4ccccc43)[C@H]2C)cc1 -1.63, CCCNC(=O)[C@@]1(Sc2ccc(C)cc2)CC(=O)N(C2CCCCC2)[C@@H]1c1ccc(CO)cc1I 0.376, COC(=O)C(CC#Cc1ccc2c(c1)[C@]1(C(=O)N2)[C@H](C(=O)Nc2nc3ccccc3s2)[C@H]2C(=O)O[C@H](c3ccccc3)[C@H](c3ccccc3)N2[C@@H]1c1ccc(OCCO)cc1)C(=O)OC -1.27, CC(=O)NCCCC[C@@H]1NC(=O)[C@@H]2C[C@H](C(=O)NCCCCCCN)[C@H](c3cccc(OCCO)c3)N2C1=O 0.351, COc1ccc([Si](C)(C)[C@H]2[C@H](CCO)O[C@@]3(C(=O)N(Cc4ccc(N5C(=O)c6ccccc6Oc6ccccc65)cc4)c4ccccc43)[C@@H]2C)cc1 1.38, CCCCC=C[C@@H](NC(=O)c1ccccc1)c1ccccc1 0.765, COCCOC(=O)N1C(=O)[C@@]2(c3cc(C#CC4=CCCCC4)ccc31)[C@H](C(=O)N1CCCCCCC1)[C@H]1C(=O)O[C@H](c3ccccc3)[C@H](c3ccccc3)N1[C@@H]2c1ccc(OCCO)cc1 0.481, COCCOC(=O)N1C(=O)[C@@]2(c3cc(C#CCNC(N)=O)ccc31)[C@H](c1ccc(O)cc1)N1[C@H](c3ccccc3)[C@H](c3ccccc3)OC(=O)[C@H]1[C@@H]2C(=O)N1CCN(c2ncccn2)CC1 0.973, COCCOC(=O)N1C(=O)[C@@]2(c3cc(C#CCCO)ccc31)[C@H](c1ccccc1OCCO)N1[C@H](c3ccccc3)[C@H](c3ccccc3)OC(=O)[C@H]1[C@@H]2C(=O)N1CCCCCCC1 0.951, CC(=O)N1CC(C(O)C2C=CC3C(=O)NC(=O)C3N2Nc2ccc(Cl)cc2Cl)c2ccccc21 (stereo unspecified) 1.17, COc1cc2c(cc1OC)CN(C(=O)[C@@H]1[C@H]3C(=O)O[C@H](c4ccccc4)[C@H](c4ccccc4)N3[C@H](c3ccc(O)cc3)[C@@]13C(=O)Nc1ccc(C#CCCO)cc13)CC2 0.165, NCCCCCNC(=O)[C@H]1C[C@H]2C(=O)N[C@@H](Cc3ccccc3)C(=O)N2[C@H]1c1ccc(O)cc1 0.204, CC(C)OC(=O)CC(=O)CC(O)c1ccc([N+](=O)[O-])cc1 (stereo unspecified) 0.438, CCCNC(=O)[C@@]1(C)c2ccccc2C(=O)N(Cc2ccccc2)[C@H]1c1ccc(CO)cc1 0.157, COC(=O)[C@@]1(Cc2ccc(OC)cc2)[C@H]2c3cc(C(=O)N4CCCC4)n(Cc4cc(C)n(C)n4)c3C[C@H]2CN1C(=O)c1ccccc1 0.494, C=CCC(OC(C)=O)[C@@H]1[C@@H](N(Cc2ccc(-c3cccc(C(F)(F)F)c3)o2)C(=O)c2ccc(C)cc2)c2cc(OCCCO)ccc2N1C(=O)Cc1ccc(OC)cc1 (stereo partly specified) 0.432, CC(=O)n1cc(C(O)C2C=CC3C(=O)N(c4ccccc4)C(=O)C3N2Nc2ccc(C(C)C)cc2)c2ccccc21 (stereo unspecified) 1.46, C=CCC(OC(C)=O)[C@@H]1[C@@H](N(Cc2ccc(-c3ccccc3)cc2)C(=O)c2ccc(C)cc2)c2cc(OCCCO)ccc2N1C(=O)Cc1ccc2ccccc2c1 (stereo partly specified) -0.938, COc1cc(C(O)C2C=CC3C(=O)N(Cc4ccccc4)C(=O)C3N2n2cnnc2)cc(OC)c1OC (stereo unspecified) -1.04, COc1ccc(C(=O)Nc2cccc(CN3C(=O)[C@@]4(O[C@@H](CC(=O)N(CCO)Cc5ccccc5)[C@H]([Si](C)(C)c5ccc(OC)cc5)[C@H]4C)c4ccccc43)c2)cc1 -1.31, C=CCC(OC(C)=O)[C@@H]1[C@@H](N(Cc2ccc(-c3cccc(C(F)(F)F)c3)o2)C(=O)Cc2ccc(OC)cc2)c2cc(OCCCO)ccc2N1C(=O)Cc1ccc2ccccc2c1 (stereo partly specified) 0.165, CO[C@H]1O[C@H](CO)[C@@H](OC(=O)c2ccc(Br)cc2)[C@@H]2OC(=O)[C@H](Cc3ccccc3)C/C=C/C[C@@H](Cc3ccccc3)C(=O)O[C@@H]12 -1.02, O=C(CS)NCCCCCCNC(=O)[C@@H]1C[C@@H]2C(=O)NCC(=O)N2[C@@H]1c1ccc(O)cc1 -1.41, COCCOC(=O)N1C(=O)[C@@]2(c3cc(C#CCNC(N)=O)ccc31)[C@H](c1ccc(OCCO)cc1)N1[C@H](c3ccccc3)[C@H](c3ccccc3)OC(=O)[C@H]1[C@@H]2C(=O)NC[C@H](O)c1ccccc1 0.457, CC(C)C[C@@H]1NC(=O)CNC(=O)[C@@]23C(=O)N[C@@H](Cc4ccccc4)C2[C@H](C)[C@@]2(C)O[C@H]2C3/C=C/C/C=C\CNC1=O (stereo partly specified) -0.16, COCCOC(=O)N1C(=O)[C@@]2(c3cc(C#CC4(O)CCCCCC4)ccc31)[C@H](c1ccc(OCCO)cc1)N1[C@H](c3ccccc3)[C@H](c3ccccc3)OC(=O)[C@H]1[C@@H]2C(=O)Nc1nc2ccccc2s1 1.53, COCCOC(=O)N1C(=O)[C@@]2(c3cc(C#CCC(C(=O)OC)C(=O)OC)ccc31)[C@H](C(=O)NC[C@H](O)c1ccccc1)[C@H]1C(=O)O[C@H](c3ccccc3)[C@H](c3ccccc3)N1[C@@H]2c1ccc(O)cc1 0.27, C=C(C(=O)CC[C@H](OC(=O)c1ccccc1-c1ccccc1C(=O)O)c1ccccc1OCCO)C(C)C 0.577, C=C(C)[C@@H]1CC=C(C(O)C2C=CC3C(=O)N(c4ccccc4)C(=O)C3N2Nc2ccc(C#N)cc2)CC1 (stereo partly specified) 2.49

Source: PubChem BioAssay
